Measurements from PubChem BioAssay (NCATS).
Results filed as inconclusive are left out. Calls of active or inactive are those of the source. Calls follow the shape of the dose curve; as a rule, active = well fitted curve in the direction sought with a large enough effect; inconclusive = small, poorly fitted or top-dose-only effect, or another doubt; inactive = no such curve, though single readings can be large; an effect the other way counts as inactive or inconclusive.

Legend:
[1] = Quantitative High-Throughput drug screen in 47 multiple myeloma cell lines against the NCATS MIPE library collection: FR4_PLB cell viability assay (AID 1918924; also: nearly all actives have a fitted effect of over 35% in size; also: potency is read from the fitted curve at half-maximal effect)
Outline: (§1)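 Myeloma cell lines, 500 cells per well, exposed to MIPE 4.0 library compounds for 48 h at 37C, 5% CO2. Viability from ATP by CellTiter-Glo luminescence; normalised to DMSO (100%) and media-only (0%) wells.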

[2] = Quantitative High-Throughput drug screen in 47 multiple myeloma cell lines against the NCATS MIPE library collection: Delta47_JCRB cell viability assay (AID 1918925; also: nearly all actives have a fitted effect of over 45% in size; also: potency is read from the fitted curve at half-maximal effect)
Outline: as §1

[3] = Quantitative High-Throughput drug screen in 47 multiple myeloma cell lines against the NCATS MIPE library collection: EJM_DSMZ cell viability assay (AID 1918926; also: nearly all actives have a fitted effect of over 30% in size; also: potency is read from the fitted curve at half-maximal effect)
Outline: as §1

[4] = Quantitative High-Throughput drug screen in 47 multiple myeloma cell lines against the NCATS MIPE library collection: AMO1_DSMZ cell viability assay (AID 1918927; also: nearly all actives have a fitted effect of over 30% in size; also: potency is read from the fitted curve at half-maximal effect)
Outline: as §1

[5] = Quantitative High-Throughput drug screen in 47 multiple myeloma cell lines against the NCATS MIPE library collection: ARP1_JJKsccF8 cell viability assay (AID 1918928; also: nearly all actives have a fitted effect of over 40% in size; also: potency is read from the fitted curve at half-maximal effect)
Outline: (§2)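 Here, 48 h treatment with MIPE 4.0 agents at 37 °C preceded an ATP luminescence read. Plating density was 500 cells per well.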

[6] = Quantitative High-Throughput drug screen in 47 multiple myeloma cell lines against the NCATS MIPE library collection: Karpas620_DSMZ cell viability assay (AID 1918959); also: nearly all actives have a fitted effect of over 30% in size; also: potency is read from the fitted curve at half-maximal effect
Outline: as §1

[7] = Quantitative High-Throughput drug screen in 47 multiple myeloma cell lines against the NCATS MIPE library collection: KMM1_JCRB cell viability assay (AID 1918960); also: nearly all actives have a fitted effect of over 30% in size; also: potency is read from the fitted curve at half-maximal effect
Outline: as §2

[8] = Quantitative High-Throughput drug screen in 47 multiple myeloma cell lines against the NCATS MIPE library collection: JIM3_ECACC cell viability assay (AID 1918963; also: nearly all actives have a fitted effect of over 35% in size; also: potency is read from the fitted curve at half-maximal effect)
Outline: as §1

[9] = Quantitative High-Throughput drug screen in 47 multiple myeloma cell lines against the NCATS MIPE library collection: INA6_PLB cell viability assay (AID 1918965; also: nearly all actives have a fitted effect of over 55% in size; also: potency is read from the fitted curve at half-maximal effect)
Outline: as §1

[10] = Quantitative High-Throughput drug screen in 47 multiple myeloma cell lines against the NCATS MIPE library collection: Karpas25_ECACC cell viability assay (AID 1918968; also: nearly all actives have a fitted effect of over 35% in size; also: potency is read from the fitted curve at half-maximal effect)
Outline: as §1

[11] = Quantitative High-Throughput drug screen in 47 multiple myeloma cell lines against the NCATS MIPE library collection: KMS27_JCRB cell viability assay (AID 1918970); also: nearly all actives have a fitted effect of over 30% in size; also: potency is read from the fitted curve at half-maximal effect
Outline: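 Luminescent ATP read-out (CellTiter-Glo, 5 min at room temperature) after 48 h compound exposure of 500 KMS27_JCRB cells per well; DMSO wells define full viability and media-only wells zero.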

[12] = Quantitative High-Throughput drug screen in 47 multiple myeloma cell lines against the NCATS MIPE library collection: KMS12BM_JCRB cell viability assay (AID 1918971); also: nearly all actives have a fitted effect of over 35% in size; also: potency is read from the fitted curve at half-maximal effect
Outline: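 Inhibition of cell viability is measured here. Each line was plated at 500 cells per well, treated with MIPE 4.0 drugs, kept 48 hours at 37C, then assayed for ATP content by CellTiter-Glo luminescence.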

[13] = Quantitative High-Throughput drug screen in 47 multiple myeloma cell lines against the NCATS MIPE library collection: JJN3_DSMZ cell viability assay (AID 1918966; also: nearly all actives have a fitted effect of over 50% in size; also: potency is read from the fitted curve at half-maximal effect)
Outline: as §1

[14] = Quantitative High-Throughput drug screen in 47 multiple myeloma cell lines against the NCATS MIPE library collection: KMS12PE_JCRB cell viability assay (AID 1918972); also: nearly all actives have a fitted effect of over 30% in size; also: potency is read from the fitted curve at half-maximal effect
Outline: as §1

[15] = Quantitative High-Throughput drug screen in 47 multiple myeloma cell lines against the NCATS MIPE library collection: ARD_JJKsccE7 cell viability assay (AID 1918929; also: potency is read from the fitted curve at half-maximal effect)
Outline: as §1

[16] = Quantitative High-Throughput drug screen in 47 multiple myeloma cell lines against the NCATS MIPE library collection: Karpas417_ECACC cell viability assay (AID 1918961); conditions: Karpas417 myeloma viability, CellTiter-Glo ATP luminescence, 48 h; viability (% of DMSO): at 45.8 µM (top of the series); also: potency is read from the fitted curve at half-maximal effect
Outline: as §1

[17] = Quantitative High-Throughput drug screen in 47 multiple myeloma cell lines against the NCATS MIPE library collection: JIM1_ECACC cell viability assay (AID 1918964; also: potency is read from the fitted curve at half-maximal effect)
Outline: as §1

[18] = Quantitative High-Throughput drug screen in 47 multiple myeloma cell lines against the NCATS MIPE library collection: H1112_PLB cell viability assay (AID 1918967; also: nearly all actives have a fitted effect of over 30% in size; also: potency is read from the fitted curve at half-maximal effect)
Outline: as §1

[19] = Primary redox qHTS assay for identification of artifact compounds. (AID 1845223)
Outline: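 Amplex Red (25 uM) and HRP (250 mU/mL) in HBSS, with compounds for 15 min, then 250 uM DTT for 30 min, room temperature, dark. Fluorescence 525/598 nm read; normalized to DMSO and 10 uM DA3003; Hill fit.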

[20] = Quantitative High-Throughput drug screen in 47 multiple myeloma cell lines against the NCATS MIPE library collection: KHM11_PLB cell viability assay (AID 1918962); also: nearly all actives have a fitted effect of over 35% in size
Outline: as §1

Measured: Potency

CN(C)CCOC(c1ccccc1)c1ccccc1
active: [2] 8.33 µM | [8] 23.5 µM | [9] 10.5 µM | [10] 9.35 µM
inactive: [1] | [3] | [4] | [5] | [6] | [7] | [11] | [12]

CCOC(=O)C(C)(C)Oc1ccc(Cl)cc1
active: [10] 0.662 µM
not listed: [4] | [12] | [15] | [16] | [17] | [18] | [19] | [20]
inactive: all other assays above

CN1CCN(CCCN2c3ccccc3Sc3ccc(Cl)cc32)CC1
active: [1] 23.5 µM | [2] 18.7 µM | [3] 23.5 µM | [5] 20.9 µM | [15] 16.6 µM | [6] 4.18 µM | [7] 16.6 µM | [16] 0.132 µM | [8] 23.5 µM | [17] 3.32 µM | [9] 14.8 µM | [13] 18.7 µM | [18] 20.9 µM | [10] 5.26 µM | [11] 16.6 µM | [12] 16.6 µM | [14] 8.33 µM

O=C(c1ccc(F)cc1)C1CCN(CCn2c(=O)[nH]c3ccccc3c2=O)CC1
active: [9] 20.9 µM
not listed: [2] | [4] | [10] | [13] | [15] | [16] | [20]
inactive: all other assays above

Cc1cc(C(C)(C)C)cc(C)c1CC1=NCCN1
inactive: [1] | [2] | [3] | [4] | [5] | [15] | [6] | [8] | [18] | [10] | [14]

O=C(Nc1ccc([N+](=O)[O-])cc1Cl)c1cc(Cl)ccc1O
active: [1] 2.09 µM | [2] 1.32 µM | [3] 1.87 µM | [4] 0.526 µM | [5] 1.66 µM | [15] 0.526 µM | [6] 0.935 µM | [7] 0.235 µM | [16] 0.59 µM | [8] 0.59 µM | [17] 1.05 µM | [9] 0.935 µM | [13] 1.87 µM | [18] 1.32 µM | [10] 0.332 µM | [11] 0.935 µM | [12] 1.48 µM | [14] 0.469 µM

NC(=O)NO
active: [1] 3.32 µM | [2] 2.35 µM | [3] 0.526 µM | [5] 2.96 µM | [15] 0.235 µM | [6] 3.72 µM | [7] 0.235 µM | [16] 1.48 µM | [8] 0.187 µM | [17] 1.66 µM | [9] 0.166 µM | [13] 2.35 µM | [18] 2.96 µM | [10] 0.166 µM | [11] 0.743 µM | [12] 1.48 µM | [14] 0.833 µM

NC(=O)OCC(COC(N)=O)c1ccccc1
not listed: [10] | [13] | [16] | [17] | [19]
inactive: all other assays above

Cn1cnc2c1c(=O)[nH]c(=O)n2C
active: [1] 26.4 µM | [2] 14.8 µM | [3] 20.9 µM | [4] 9.35 µM | [5] 14.8 µM | [15] 7.43 µM | [6] 7.43 µM | [7] 7.43 µM | [16] 9.35 µM | [8] 16.6 µM | [17] 4.69 µM | [9] 7.43 µM | [13] 16.6 µM | [18] 18.7 µM | [10] 9.35 µM | [11] 9.35 µM | [12] 18.7 µM | [14] 5.9 µM

CN(C)CCCN1c2ccccc2CCc2ccc(Cl)cc21
active: [1] 1.18 µM | [2] 1.18 µM | [3] 0.264 µM | [4] 1.05 µM | [15] 8.33 µM | [6] 16.6 µM | [7] 11.8 µM | [8] 4.69 µM | [17] 9.35 µM | [18] 0.833 µM | [10] 0.743 µM | [11] 14.8 µM | [12] 18.7 µM | [14] 11.8 µM

Cc1ccc(C(=O)Nc2ccc(S(=O)(=O)O)c3cc(S(=O)(=O)O)cc(S(=O)(=O)O)c23)cc1NC(=O)c1cccc(NC(=O)Nc2cccc(C(=O)Nc3cc(C(=O)Nc4ccc(S(=O)(=O)O)c5cc(S(=O)(=O)O)cc(S(=O)(=O)O)c45)ccc3C)c2)c1
active: [8] 16.6 µM | [9] 4.69 µM
not listed: [4] | [7] | [16] | [18] | [19] | [20]
inactive: all other assays above

CS(=O)(=O)CCNCc1ccc(-c2ccc3ncnc(Nc4ccc(OCc5cccc(F)c5)c(Cl)c4)c3c2)o1
active: [1] 14.8 µM | [2] 0.235 µM | [3] 0.0235 µM | [15] 6.62 µM | [6] 18.7 µM | [7] 13.2 µM | [16] 6.62 µM | [8] 1.18 µM | [17] 6.62 µM | [9] 3.32 µM | [18] 0.0743 µM | [10] 0.372 µM | [11] 10.5 µM | [12] 20.9 µM | [14] 4.69 µM
inactive: [19]

CCOC(=O)Nc1ccc(NCc2ccc(F)cc2)nc1N
active: [15] 18.7 µM | [6] 20.9 µM | [9] 14.8 µM | [11] 18.7 µM
inactive: [1] | [2] | [3] | [5] | [16] | [8] | [18] | [10] | [12]
